DT40 TDP1 CPT = growth inhibition of DT40 Tdp1-/-;hTDP1 cells with camptothecin (screen for TDP1 inhibitors). 420,000 compounds, 12% hits. AID 686979. Potency, µM (doses to about 46.2 µM), usual class: inhibitors. chicken DT40 Tdp1-/-;hTDP1 cells + 20 nM CPT, ATP luminescence, 48 h; further: nearly all actives have a fitted effect of over 55% in size
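Chicken DT40 Tdp1-/- cells complemented with human TDP1, 400 cells/well, exposed to compounds plus 20 nM camptothecin for at least 48 h at 37 C; viability read as ATP content by CellTiter-Glo luminescence.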
HT1080NT lethal = kills 2HG-producing HT-1080-NT fibrosarcoma cells; HT-1080-NT fibrosarcoma viability, CellTiter-Glo ATP luminescence, 48 h; Potency, µM (doses to about 46.1 µM), most hits filed as cytotoxic; 360,000 compounds, 1.6% hits; AID 686970;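 further: NT is the 2HG producing partner of a matched IDH1 knockdown line; nearly all actives have a fitted effect of over 55% in size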
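Compounds were tested in concentration-response format on HT-1080-NT cells for 48 hours at 37 degrees C. Cell viability came from CellTiter-Glo luminescence; curves were classified by r2, response magnitude and activity.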
HT1080 IDH1KD tx = toxicity to HT-1080 IDH1 knockdown cells (counter line); HT-1080 IDH1 knockdown viability, ATP luminescence, 48 h; Potency, µM (series often up to 46.1 µM), hits mostly cytotoxic; 360,000 compounds, 2% hits
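Using the IDH1-knockdown HT-1080 line run in the same batch and compound series as the NT line, viability after 48 h at 37 °C was determined by CellTiter-Glo luminescence and expressed as % activity.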
TDP1 cell noCPT = qHTS for Inhibitors of human tyrosyl-DNA phosphodiesterase 1 (TDP1): qHTS in cells in absence of CPT | Potency, µM (doses to about 46.2 µM), actives largely listed as inhibitors | DT40 Tdp1-/- hTDP1 cells, no CPT, ATP luminescence, 48 h | 420,000 compounds, 15% hits; further: nearly all actives have a fitted effect of over 55% in size
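Stably hTDP1-transfected Tdp1-null chicken DT40 cells were treated with library compounds minus camptothecin and grown for at least 48 hr at 37 °C, after which cellular ATP was quantified by luminescence.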
IL-1B inflam inh = inflammasome signaling inhibition, IL-1 beta readout; THP-1 LPS/ATP IL-1B secretion, AlphaLISA, 16 h; hits give low values; 360,000 compounds, 4.7% hits; activity change, % at 57.5 µM; in the data active means activity change below about -50%; inconclusive means mostly about -30% to -49%
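THP-1 cells pretreated 1 hr with compounds (up to 57.5 uM final), then stimulated with LPS (250 ng/mL final) plus ATP (1.25 mM final); secreted IL-1B measured by AlphaLISA after 16 hr, decreased signal indicating inhibition.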
Large screens that a line does not name were inactive. This is a sample that favours compounds with a hit; in the whole collection about 19% have one here. Unless noted, the call rests on the fitted dose curve; in most records, active means well fitted curve in the direction sought with a large enough effect; inconclusive means small, poorly fitted or top-dose-only effect, or another doubt; inactive means no such curve, though single readings can be large; an effect the other way counts as inactive or inconclusive.

C/C(=N\NC(=O)c1cc(C)nc2ccccc12)c1ccccn1	DT40 TDP1 CPT 1.46µM, HT1080NT lethal inconclusive, HT1080 IDH1KD tx inconclusive, TDP1 cell noCPT 0.731µM
COc1ccccc1N1CCN(C(=O)c2c(-c3ccccc3)noc2C)CC1	DT40 TDP1 CPT 10.3µM, HT1080NT lethal inconclusive, HT1080 IDH1KD tx 14.6µM, TDP1 cell noCPT 7.31µM
CCOc1ccc(S(=O)(=O)NCCc2c(C)[nH]c3c(Cl)cccc23)cc1C	DT40 TDP1 CPT 23µM, TDP1 cell noCPT inconclusive (no result: HT1080NT lethal, HT1080 IDH1KD tx, IL-1B inflam inh)
O=C1C=C(c2cccc(OCc3ccccc3)c2)C[C@@H](c2ccc3c(c2)OCO3)C1	none
COc1ccc(S(=O)(=O)N(Cc2cccs2)C2CCCC2)cc1	DT40 TDP1 CPT 18µM, TDP1 cell noCPT 12µM
CCn1c(NC(=O)c2ccc(COc3ccc(C)cc3[N+](=O)[O-])o2)nc2ccccc21	DT40 TDP1 CPT 16.4µM, TDP1 cell noCPT inconclusive
Cc1onc(-c2ccccc2Cl)c1C(=O)NCCCN1CCOCC1	none
CCOC(=O)[C@@H]1[C@H]2COc3cc(OC)ccc3[C@@H]2N2C(=O)N(c3ccc(C(F)(F)F)cc3)C(=O)[C@]12C	DT40 TDP1 CPT 23.1µM, TDP1 cell noCPT 20.6µM
Cc1cccc(CCNC(=O)c2cc(S(=O)(=O)N3CCCCC3)c[nH]2)c1	DT40 TDP1 CPT 18µM, TDP1 cell noCPT inconclusive
Cc1ccccc1NC(=O)C1CCCN(S(=O)(=O)c2cccc3cccnc23)C1 (stereo not drawn)	DT40 TDP1 CPT inconclusive, TDP1 cell noCPT inconclusive
CCOC(=O)[C@@H]1[C@H]2COc3ccc(Br)cc3[C@H]2N2C(=O)N(c3ccc(Cl)cc3)C(=O)[C@]12C	DT40 TDP1 CPT inconclusive, TDP1 cell noCPT 9.2µM
O=C(C[C@H]1CC[C@@H]2[C@H](COC[C@@H](O)CN2Cc2cccc(F)c2)O1)NCC1CCCCC1	DT40 TDP1 CPT 21µM, TDP1 cell noCPT 21µM
Cc1cc(C)n(-c2nc3ccccc3c(=O)n2OCC(=O)OCc2ccccc2)n1	DT40 TDP1 CPT 5.8µM, HT1080NT lethal inconclusive, HT1080 IDH1KD tx inconclusive, TDP1 cell noCPT 5.8µM
Cc1ccc2nc(-c3ccccc3)c(Cc3cccc(Cl)c3)n2c1	DT40 TDP1 CPT 20.6µM, HT1080NT lethal inconclusive, HT1080 IDH1KD tx inconclusive, TDP1 cell noCPT 18.4µM
CCC1Sc2ccc(S(=O)(=O)N3CCN(c4ccccc4)CC3)cc2NC1=O (stereo not drawn)	DT40 TDP1 CPT 15µM, TDP1 cell noCPT inconclusive
Nc1c2c(nc3ccc(Br)cc13)N(c1ccccc1)CC2	DT40 TDP1 CPT inconclusive, HT1080NT lethal inconclusive, HT1080 IDH1KD tx inconclusive, TDP1 cell noCPT inconclusive
O=C1OC(c2ccccc2)(c2ccccc2)c2ccccc21	DT40 TDP1 CPT inconclusive, TDP1 cell noCPT inconclusive
CCN1CCN(S(=O)(=O)c2ccc(Cl)c(C(=O)N(C)CC(=O)Nc3c(C)cccc3C)c2)CC1	none
COc1ccc(-c2noc(CN(C)CCC3CCCCO3)n2)cc1 (stereo not drawn)	TDP1 cell noCPT inconclusive
CCCOc1ccc(/C(O)=C2/C(=O)C(=O)N(CCCn3ccnc3)C2c2cccnc2)cc1 (stereo not drawn)	none
O=C(CC1C(=O)NCCN1Cc1ccc(-c2ccccc2)cc1)NC1CCC1 (stereo not drawn)	TDP1 cell noCPT 14.6µM
Cc1nnc2ccc(Oc3ccc(-c4ccccc4)cc3)nn12	DT40 TDP1 CPT 13µM, HT1080 IDH1KD tx inconclusive, TDP1 cell noCPT inconclusive
CC(=O)Nc1cccc(Oc2ncnc3scc(-c4ccc(C(C)C)cc4)c23)c1	DT40 TDP1 CPT 1.3µM, HT1080NT lethal inconclusive, HT1080 IDH1KD tx inconclusive, TDP1 cell noCPT 1.16µM, IL-1B inflam inh -51.7
COc1cc2c(cc1NC(=O)COC(=O)C1CC(=O)N(Cc3ccco3)C1)oc1ccccc12 (stereo not drawn)	IL-1B inflam inh -56
Cc1nc2ccccc2c2oc(C(=O)Nc3ccc4c(c3)OCCO4)cc12	DT40 TDP1 CPT 15µM, TDP1 cell noCPT 15µM
COc1ccccc1-c1c(-c2ccc(O)cc2O)n[nH]c1C(F)(F)F	DT40 TDP1 CPT 5.8µM, TDP1 cell noCPT 2.3µM
COc1ccc(CCc2nnc(CCC(=O)N(C)Cc3ccnc4ccccc34)o2)cc1	DT40 TDP1 CPT inconclusive, HT1080NT lethal inconclusive, HT1080 IDH1KD tx 21µM, TDP1 cell noCPT 4.6µM
O=C(NCCCN1CCN(c2cccc(Cl)c2)CC1)c1ccc2nc(Cc3ccccc3)oc2c1	DT40 TDP1 CPT 23.1µM, TDP1 cell noCPT 14.6µM (no result: HT1080NT lethal, HT1080 IDH1KD tx, IL-1B inflam inh)
O=C(COc1cccnc1[N+](=O)[O-])N1CCc2ccccc21	none
COc1cc(C=CC(=O)c2ccccc2)cc(OC)c1OC	DT40 TDP1 CPT 5.8µM, HT1080NT lethal 10µM, HT1080 IDH1KD tx 8.2µM, TDP1 cell noCPT 8.2µM, IL-1B inflam inh -115
Cc1ccc(NC(=O)C(=O)NCC(c2cccnc2)N2CCN(C)CC2)cc1 (stereo not drawn)	none (no result: HT1080NT lethal, HT1080 IDH1KD tx, IL-1B inflam inh)
COc1ccc(Cn2cc(CN3CC(N4CCCC4)CS3(=O)=O)nn2)cc1 (stereo not drawn)	none
COc1ccc(-n2c(=O)c(-c3cccc(C#N)c3)nc3cnc(N4CCNCC4)nc32)cc1	none (no result: HT1080NT lethal, HT1080 IDH1KD tx, IL-1B inflam inh)
CC/C(=N\O)c1c(O)c2c(n(-c3ccccc3)c1=O)CCCC2	none
O=c1[nH]c(Cc2cccs2)nc2scc(-c3ccc(Cl)cc3)c12	DT40 TDP1 CPT 13µM
COc1ccc(N2CCN(S(=O)(=O)c3ccc4c(c3)NC(=O)C(C)S4)CC2)cc1 (stereo not drawn)	DT40 TDP1 CPT inconclusive, HT1080 IDH1KD tx inconclusive, TDP1 cell noCPT inconclusive
Cc1noc(C)c1CCC(=O)Nc1cc(C(=O)O)ccc1Cl	none
CCCCOC(=O)N/N=C/C=C/c1ccccc1	none
Cc1onc(-c2ccccc2)c1C(=O)N/N=C/C(Br)=C/c1ccccc1	DT40 TDP1 CPT 6.5µM, TDP1 cell noCPT 9.2µM, IL-1B inflam inh inconclusive
COC(=O)c1ccc(OC)c(CN2CCCN(Cc3ccc(F)cc3)S2(=O)=O)c1	DT40 TDP1 CPT inconclusive, TDP1 cell noCPT inconclusive
COc1cc(/C=C(\C#N)c2nc3ccccc3[nH]2)ccc1Oc1ccc([N+](=O)[O-])cn1	DT40 TDP1 CPT 12µM, HT1080NT lethal inconclusive, HT1080 IDH1KD tx inconclusive, TDP1 cell noCPT 21µM, IL-1B inflam inh inconclusive
CCOC(=O)N1CCN(C(=O)COc2ccc(S(=O)(=O)NC(C)C)cc2)CC1	none
